These results are taken from PubChem BioAssay (NCI).

The panel holds about 79,000 compounds, 15% with a hit somewhere; the sample as a whole holds those more often. A number with no mark means an inactive call. Activity calls are given as the source filed them. No stated cut-off is given here; in the data, active means growth inhibition above about 70%; inactive means the rest.

Test [1] can be described thus: NCI Yeast Anticancer Drug Screen. Data for the rad50 strain (AID 155).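 Further: 0% = growth of vehicle-only cultures of the same strain.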 The following applies: S. cerevisiae rad50 strain growth inhibition, active compounds read high. Summed up: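 A DNA repair-deficient yeast mutant serves as the test organism; compound-induced growth inhibition is calculated against vehicle-treated cells.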
Test [2] can be described thus: NCI Yeast Anticancer Drug Screen. Data for the mec2-1 strain (AID 157). The following applies: S. cerevisiae mec2-1 strain, active compounds read high. In a few lines:
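Compounds were applied to mec2-1 yeast cells. Their growth was then compared with that of vehicle-treated cultures to give growth inhibition.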

A short description of test [3]: NCI Yeast Anticancer Drug Screen. Data for the sgs1 mgt1 strain (AID 161).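 Further: 0% = growth of cultures given vehicle only.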 The following applies: S. cerevisiae sgs1 mgt1 strain, active compounds read high. Summed up: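 This yeast growth screen uses a strain with defined DNA-repair lesions; compound-treated growth is compared with vehicle-treated growth.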
Test [4] can be described thus: NCI Yeast Anticancer Drug Screen. Data for the cln2 rad14 strain (AID 165).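 Further: 0% = growth equal to vehicle treated cultures.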 The following applies: S. cerevisiae cln2 rad14 strain, active compounds read high. Summed up: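 Strain: cln2 rad14 yeast, altered in cell cycle control and DNA damage repair. Read-out: growth inhibition vs vehicle.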
A short description of test [5]: NCI Yeast Anticancer Drug Screen. Data for the bub3 strain (AID 167). To be noted: S. cerevisiae bub3 mutant strain, active compounds read high. Summed up: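 Inhibition values come from growth of compound-treated mutant yeast normalised to vehicle-treated controls.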
Test [6] can be described thus: NCI Yeast Anticancer Drug Screen. Data for the mlh1 rad18 strain (AID 175). The following applies: S. cerevisiae mlh1 rad18 strain growth inhibition, active compounds read high. In a few lines:
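A repair-deficient yeast strain is exposed to test compound, and growth is scored relative to vehicle-treated controls.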

Where [7] appears, read: at 5.0 µM (retest, dose inferred, filed as 0.5).
Where [8] appears, read: at 50.0 µM (retest, dose inferred, filed as 5.0).

As to `Fc1ccc(NCCS)cc1`, the growth inhibition is -18% in test [1] (setting [7]); 90% (active) in test [1] (setting [8]); 85.2% (active) in test [1] (at 50.0 µM); -27% in test [2] (setting [7]); 95% (active) in test [2] (setting [8]); 87.8% (active) in test [2] (at 50.0 µM). The growth inhibition in test [3] (setting [7]) is -18%; in test [3] (setting [8]), 61%; in test [3] (at 50.0 µM), 79.1% (active); in test [4] (setting [7]) it was -4%; in test [4] (setting [8]) it was 66%; in test [4] (at 50.0 µM) it was 60.2%. Also, the growth inhibition in test [5] (setting [7]) was 10%; in test [5] (setting [8]), 93% (active); in test [5] (at 50.0 µM) it was 86.9% (active); in test [6] (setting [7]), -31%; in test [6] (setting [8]), 90% (active); in test [6] (at 50.0 µM), 84.3% (active).
`Cc1c(O)ccc(SC#N)c1C`: the growth inhibition in test [1] (setting [7]) was -7%; in test [1] (setting [8]) it was 82% (active); in test [1] (at 50.0 µM) it was 88.5% (active); in test [2] (setting [7]), 2%; in test [2] (setting [8]), 74% (active); in test [2] (at 50.0 µM), 83.8% (active). In addition, the growth inhibition in test [3] (setting [7]) is 7%; in test [3] (setting [8]), 75% (active); in test [3] (at 50.0 µM), 86.7% (active); in test [4] (setting [7]), 29%; in test [4] (setting [8]), 85% (active); in test [4] (at 50.0 µM), 84% (active). The growth inhibition in test [5] (setting [7]) is -3%; in test [5] (setting [8]) it was 84% (active); in test [5] (at 50.0 µM), 87.5% (active); in test [6] (setting [7]), -1%; in test [6] (setting [8]) it was 87% (active); in test [6] (at 50.0 µM), 88.5% (active).
`CC1=CC[C@@H]2[C@@H](CC[C@@]2(C)O)C(C)(C)[C@H]1CC[C@@H]1[C@@]2(C)CC[C@@H](O)C(C)(C)O[C@@H]2CC[C@]1(C)O`: the growth inhibition in test [1] (setting [7]) was 12%; in test [1] (setting [8]), 39%; in test [1] (at 50.0 µM), 62.9%; in test [2] (setting [7]) it was -8%; in test [2] (setting [8]), 19%; in test [2] (at 50.0 µM), 38%. Further, the growth inhibition in test [3] (setting [7]) was 4%; in test [3] (setting [8]) it was 70% (active); in test [3] (at 50.0 µM), 77.5% (active); in test [4] (setting [7]) it was 18%; in test [4] (setting [8]), 19%; in test [4] (at 50.0 µM) it was 46%. Moreover, the growth inhibition in test [5] (setting [7]) is 17%; in test [5] (setting [8]), 33%; in test [5] (at 50.0 µM), 45.8%; in test [6] (setting [7]), -2%; in test [6] (setting [8]), 20%; in test [6] (at 50.0 µM) it was 12.6%.
For the compound `CCOC(=O)COc1cc(-c2ccccc2F)nc2cc3c(cc12)OCO3`, the growth inhibition in test [1] (setting [7]) is 9%; in test [1] (setting [8]), 24%; in test [1] (at 50.0 µM), 14.7%; in test [2] (setting [7]), 4%; in test [2] (setting [8]), 6%; in test [2] (at 50.0 µM), 15.1%. Moreover, the growth inhibition was -16% in test [3] (setting [7]); -9% in test [3] (setting [8]); 47.2% in test [3] (at 50.0 µM); 8% in test [4] (setting [7]); 15% in test [4] (setting [8]); 23.6% in test [4] (at 50.0 µM). Besides, the growth inhibition is -29% in test [5] (setting [7]); 36% in test [5] (setting [8]); 65.8% in test [5] (at 50.0 µM); 12% in test [6] (setting [7]); 26% in test [6] (setting [8]); 17.6% in test [6] (at 50.0 µM).
Turning to `CC(=O)N1CC(=O)NC1=S`, the growth inhibition was -10% in test [1] (setting [7]); -18% in test [1] (setting [8]); 69.6% in test [1] (at 50.0 µM); -11% in test [2] (setting [7]); -14% in test [2] (setting [8]); 39.9% in test [2] (at 50.0 µM). In addition, the growth inhibition in test [3] (setting [7]) is -5%; in test [3] (setting [8]), -17%; in test [3] (at 50.0 µM) it was 25.3%; in test [4] (setting [7]), -4%; in test [4] (setting [8]), 7%; in test [4] (at 50.0 µM), 53.1%. In addition, the growth inhibition in test [5] (setting [7]) is -36%; in test [5] (setting [8]), -12%; in test [5] (at 50.0 µM), 5.45%; in test [6] (setting [7]), -24%; in test [6] (setting [8]), -33%; in test [6] (at 50.0 µM), 67.3%.
As to `C/C(=N\NC(=S)N1CC2CCC(CC2)C1)c1ccccn1`, the growth inhibition in test [1] (setting [7]) was 33%; in test [1] (setting [8]), 65%; in test [1] (at 50.0 µM), 86.7% (active); in test [2] (setting [7]), 13%; in test [2] (setting [8]), 73% (active); in test [2] (at 50.0 µM), 89.7% (active). The growth inhibition is 26% in test [3] (setting [7]); 76% (active) in test [3] (setting [8]); 88.8% (active) in test [3] (at 50.0 µM); 23% in test [4] (setting [7]); 81% (active) in test [4] (setting [8]); 79.1% (active) in test [4] (at 50.0 µM). For the same compound, the growth inhibition is 21% in test [5] (setting [7]); 80% (active) in test [5] (setting [8]); 88.7% (active) in test [5] (at 50.0 µM); 25% in test [6] (setting [7]); 68% in test [6] (setting [8]); 92.3% (active) in test [6] (at 50.0 µM).
In the case of `CN(C)c1ccc(C(C#N)(c2ccccc2)c2ccc(N(C)C)cc2)cc1`, the growth inhibition was 35% in test [1] (setting [7]); 87% (active) in test [1] (setting [8]); 39.3% in test [1] (at 50.0 µM); 14% in test [2] (setting [7]); 92% (active) in test [2] (setting [8]); 96.2% (active) in test [2] (at 50.0 µM). Further, the growth inhibition was 48% in test [3] (setting [7]); 93% (active) in test [3] (setting [8]); 94.2% (active) in test [3] (at 50.0 µM); 1% in test [4] (setting [7]); 89% (active) in test [4] (setting [8]); 59.8% in test [4] (at 50.0 µM). The growth inhibition is 80% (active) in test [5] (setting [7]); 91% (active) in test [5] (setting [8]); 97.5% (active) in test [5] (at 50.0 µM); 16% in test [6] (setting [7]); 86% (active) in test [6] (setting [8]); 43.5% in test [6] (at 50.0 µM).
Take `CN(C)CCSC1=Nc2ccc(Cl)cc2C(c2ccccc2Cl)N(C)C1` (configuration not stated): the growth inhibition was 8% in test [1] (setting [7]); 80% (active) in test [1] (setting [8]); 96.7% (active) in test [1] (at 50.0 µM); 3% in test [2] (setting [7]); 47% in test [2] (setting [8]); 95.7% (active) in test [2] (at 50.0 µM). Also, the growth inhibition in test [3] (setting [7]) is 3%; in test [3] (setting [8]), 78% (active); in test [3] (at 50.0 µM) it was 88.3% (active); in test [4] (setting [7]), 4%; in test [4] (setting [8]), 27%; in test [4] (at 50.0 µM), 80.2% (active). Moreover, the growth inhibition in test [5] (setting [7]) was 0%; in test [5] (setting [8]), 82% (active); in test [5] (at 50.0 µM) it was 97% (active); in test [6] (setting [7]), 10%; in test [6] (setting [8]) it was 84% (active); in test [6] (at 50.0 µM) it was 95.8% (active).
For the compound `Cc1nc(Sc2nc3ccc([N+](=O)[O-])cc3s2)sc1C`, the growth inhibition is -8% in test [1] (setting [7]); 86% (active) in test [1] (setting [8]); 88.2% (active) in test [1] (at 50.0 µM); -12% in test [2] (setting [7]); 90% (active) in test [2] (setting [8]); 86.5% (active) in test [2] (at 50.0 µM). In addition, the growth inhibition is -2% in test [3] (setting [7]); 92% (active) in test [3] (setting [8]); 84.1% (active) in test [3] (at 50.0 µM); -9% in test [4] (setting [7]); 85% (active) in test [4] (setting [8]); 46% in test [4] (at 50.0 µM). Besides, the growth inhibition in test [5] (setting [7]) is -12%; in test [5] (setting [8]) it was 88% (active); in test [5] (at 50.0 µM), 57.3%; in test [6] (setting [7]) it was -13%; in test [6] (setting [8]) it was 90% (active); in test [6] (at 50.0 µM) it was 93.6% (active).
